Unmarked numbers belong to inactive results. Active and inactive are the calls of the source. Calls come from the whole dose curve; as a rule, active = well fitted inhibition curve with a large enough effect in the repeat runs (not every such curve was filed as active); inconclusive = weak or mixed curves; inactive = flat fitted curve, though single readings scatter.
% is set by controls: 0 for no effect and ±100 for the full control effect.

Thyrotropin-releasing hormone receptor (Homo sapiens), sequence (P34981 whole entry, looked up): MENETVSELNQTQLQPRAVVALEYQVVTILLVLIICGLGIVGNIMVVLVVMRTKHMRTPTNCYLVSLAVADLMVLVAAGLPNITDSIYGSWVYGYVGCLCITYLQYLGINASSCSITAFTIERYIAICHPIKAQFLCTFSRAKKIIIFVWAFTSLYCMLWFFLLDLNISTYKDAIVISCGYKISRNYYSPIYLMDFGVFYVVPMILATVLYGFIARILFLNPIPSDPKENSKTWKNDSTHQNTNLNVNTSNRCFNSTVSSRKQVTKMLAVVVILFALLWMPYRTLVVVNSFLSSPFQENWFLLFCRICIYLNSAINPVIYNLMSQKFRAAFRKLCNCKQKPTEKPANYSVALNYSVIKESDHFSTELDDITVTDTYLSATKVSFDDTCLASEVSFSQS

In this test the target is Thyrotropin-releasing hormone receptor (Homo sapiens) (UniProt P34981). The experiment in a line: qHTS assay to identify small molecule antagonists of the thyrotropin-releasing hormone receptor (TRHR) signaling pathway (AID 1346877). The conditions noted are these: TRHR-HEK293, TRH-induced calcium fluorescence, antagonist mode; series mostly up to 51.3 µM. The source says:
National Center for Advancing Translational Sciences [NCATS]
NIH Chemical Genomics Center [NCGC]
U.S. Environmental Protection Agency [EPA]
National Institutes of Environmental Health Sciences [NIEHS]
National Toxicology Program [NTP]
U.S. Food and Drug Administration [FDA]
Thyrotropin-releasing hormone (TRH) receptor (TRHR) is a G-protein-coupled receptor which binds the tripeptide thyrotropin releasing hormone. TRHR is found in the brain and, when bound by TRH, acts (through phospholipase C) to increase intracellular inositol trisphosphate. It plays a crucial role in the anterior pituitary where it controls the synthesis and secretion of thyroid stimulating hormone and prolactin. The TRHR-Hek293 assay is a cell-based assay, and it has the potential to screen G protein-coupled receptors. A compound/drug can either activate (agonist) or suppress (antagonist) GPCRs that can be monitored by levels of intracellular calcium. In this assay, the Tox21 10K compound library was screened to identify potential TRHR antagonists.
Tox21 Assay Protocol Summary:
The TRHR-Hek293 cells were dispensed at 1500cells/4uL/well in 1536-well black-clear bottom plates using a Multidrop dispenser. After the assay plates were incubated at a 37 C/5% CO2 incubator for 18 hours, 4 uL of Dye-Loading Solution was added to each well. The plates were incubated at 37 C for 2 hours. For agonist mode, 23 nL of compounds dissolved in DMSO, positive controls or DMSO only was transferred to the assay plate by a pin tool. The fluorescence intensity in the plates was measured using FDSS 7000EX kinetic plate reader for 3 min at 1 sec intervals. For antagonist mode, 23 nL of compounds dissolved in DMSO, positive controls or DMSO only was transferred to the assay plate by a pin tool. After 5 min incubation at room temperature, 1 uL of TRH was added on the top of the cell/compound mixtures to achieve a final agonist concentration of 1 nM. The fluorescence intensity in the plates was measured using FDSS 7000EX kinetic plate reader for 3 min at 1 sec intervals. Each test compound was measured at 15 concentrations and in triplicates.
On the technique in general: qHTS replaces the single test concentration by a dilution series.
On to `Cc1cc(N)n(-c2ccccc2)n1`, for which the result was inactive.

For `CCCCCCCCCCCCCCCCN`, the outcome was inactive.

Turning to `Cc1c(-c2cccnc2)c2ccccc2n1CCCCC(=O)O`, the outcome was inactive.

For `COc1ccc(C(=O)c2ccc(C)cc2)c(O)c1`, the result was inactive.

In the case of `CCCOC(C)=O`, the result was inactive.

As to `O=C(Cl)c1ccc(F)c(Cl)c1`, the outcome was inactive.

For the molecule `CCCc1ccc(OC)cc1`, the outcome was inactive.

Turning to `CCCCCCCCCCCCN1CCOCC1`, the result was inactive.

For the molecule `CC1=C(C)C(=O)C(CCCCC#CCCCC#CCO)=C(C)C1=O`, the outcome was inactive.

For `O=c1[nH][nH]c2ccccc12`, the result was inactive.

`S=c1[nH][nH]c(=S)s1`: the outcome was inactive.

Consider `Nc1ccc(-c2ccc(F)cc2)cc1`, for which the outcome was inactive.

Take `CCOCCn1c(N2CCCN(C)CC2)nc2ccccc21`: the outcome was inactive.

With `CC(=O)OCC(=O)[C@@]1(O)CC[C@H]2[C@@H]3CCC4=CC(=O)C=C[C@]4(C)[C@@]3(F)[C@@H](O)C[C@@]21C`, the result was inactive.

Consider `CCOc1ccccc1O`, for which the result was inactive.

As for `CCC1=C(C)CN(C(=O)NCCc2ccc(S(=O)(=O)NC(=O)NC3CCC(C)CC3)cc2)C1=O` (stereo not given), the result was inactive.

Regarding `c1ccc(CN(Cc2ccccc2)Cc2ccccc2)cc1`, the outcome was inactive.

On to `CCC(CC)C(=O)O`, for which the result was inactive.

`CC(C)CCCCCOC(=O)CS`: the outcome was inactive.

As for `COc1ccc(/C=C/S(=O)(=O)NC(=O)c2ccc(C)cc2Cl)cc1`, the outcome was inactive.

For the molecule `O=C(N[C@@H](Cc1ccccc1)[C@@H](O)C(=O)N1C[C@@H](O)[C@@H](O)C1)c1cc2cc(Cl)ccc2[nH]1`, the result was inactive.

As for `COC(=O)/C=C/C(C)=C\C=C\C(C)=C\C=C\C=C(C)\C=C\C=C(C)\C=C\C(=O)O`, the result was inactive.

For `O=C(O)c1cccnc1Nc1cccc(C(F)(F)F)c1`, the outcome was inactive.

For `Cc1ccc2ccccc2c1[N+](=O)[O-]`, the outcome was inactive.

Consider `O=C(OCCN1CCOCC1)c1cccnc1Nc1cccc(C(F)(F)F)c1`, for which the outcome was inactive.

For the molecule `C=CC(C)CCC=C(C)C` (stereo not given), the outcome was inactive.

As to `CCCCCCCCCCCCCCCCC(=O)O`, the outcome was inactive.

In the case of `Cc1ccc(NC=O)c(C)c1`, the outcome was inactive.

`O=C(C1CCCCC1)N1CC(=O)N2CCCc3ccccc3C2C1` (stereo not given): the outcome was inactive.

With `OCCCO`, the result was inactive.

On to `CO[C@@H]1[C@@H](O[C@@H]2O[C@H](C)[C@@H](O[C@H]3C[C@@](C)(O)[C@@H](O)[C@H](C)O3)[C@H](N(C)C)[C@H]2O)[C@@H](CC=O)C[C@@H](C)[C@@H](O[C@@H]2CC[C@H](N(C)C)[C@@H](C)O2)/C=C/C=C/C[C@@H](C)OC(=O)C[C@H]1OC(C)=O`, for which the result was inactive.

Take `CCCC(=O)OCCC(C)C`: the outcome was inactive.

On to `CC(C)=CCCC(C)C=O` (stereo not given), for which the outcome was inactive.

As to `O=C1c2ccccc2C(=O)C1c1ccc2cc(S(=O)(=O)O)cc(S(=O)(=O)O)c2n1`, the outcome was inactive.

In the case of `O=P(c1ccccc1)(c1ccccc1)c1ccccc1`, the result was inactive.

Consider `C=CC(O)CCCCC` (stereo not given), for which the result was inactive.

As to `O=C(O)c1ccc2c(c1)nc(C(=O)NC1CCN(C3CC3)CC1)n2Cc1cc(-c2ccc(Cl)s2)on1`, the activity, negative = inhibition is 0.0336% [at 10.5 µM].

Turning to `C[C@H]1C[C@H]2[C@@H]3CCC4=CC(=O)C=C[C@]4(C)[C@@]3(F)[C@@H](O)C[C@]2(C)[C@@]1(O)C(=O)COP(=O)(O)O`, the outcome was inactive.

In the case of `CC(C)NC(=O)c1ccccc1N`, the result was inactive.

Consider `CCCCCCCCCCCCCCCCCCCl`, for which the activity, negative = inhibition is 0.326% [at 4.65 µM].

The values are drawn from PubChem BioAssay (Tox21).
